Screening data deposited in PubChem by National Center for Advancing Translational Sciences (NCATS).
HP1b chromo inh: HTS for Inhibitors of HP1-beta Chromodomain Interactions with Methylated Histone Tails | Potency, µM (highest dose often 114 µM), for the others: at the top dose activity change, negative = inhibition, actives largely listed as inhibitors | AlphaScreen HP1-beta / biotin-H3K9me3 peptide binding | Chromobox protein homolog 1 (Homo sapiens), P83916 | actives 0.56% (n = 390,000); also: potency is read from the fitted curve at half-maximal effect; nearly all actives have a fitted effect of over 70% in size
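Compound inhibition of the preformed complex between 50 nM HP1-beta and 50 nM biotinylated H3K9me3 peptide was read by AlphaScreen. Buffer was PBS pH 7.4 with 0.01% Tween-20. Incubations ran 30 min at room temperature, with 10 ug/mL donor/acceptor beads.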
G9a block: qHTS Assay for Inhibitors of Histone Lysine Methyltransferase G9a. Histone-lysine N-methyltransferase EHMT2 (Homo sapiens), Q96KQ7. G9a H3K9 monomethylation, AlphaScreen, 2 h. Potency, µM (highest dose often 102 µM), without a hit: at the highest dose activity, negative = inhibition, hits mostly inhibitors. actives 8.8% (n = 350,000); also: potency is read from the fitted curve at half-maximal effect; % is scaled to controls: 0 for no effect and ±100 for the full control effect; nearly all actives have a fitted effect of over 75% in size
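Signal arises when biotinylated H3K9 peptide, once monomethylated, bridges streptavidin donor and antibody-captured acceptor beads. Enzyme at 20 nM was preincubated 15 min with test compounds; peptide 500 nM and SAM 20 uM then reacted for 2 h.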
BAZ2B inh: qHTS Assay for Inhibitors of BAZ2B; Bromodomain adjacent to zinc finger domain protein 2B (Homo sapiens), Q9UIF8; AlphaScreen BAZ2B-H3K14Ac peptide displacement; Potency, µM (highest dose often 114 µM), without a hit: top-dose activity change, negative = inhibition, most hits filed as inhibitors; actives 4.4% (n = 360,000); AID 504333, 2011; also: potency is read from the fitted curve at half-maximal effect; % is scaled to controls: 0 for no effect and ±100 for the full control effect; nearly all actives have a fitted effect of over 60% in size
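Inhibition is scored as reduced AlphaScreen emission. The BAZ2B/b-H3(5-23)K14Ac complex (50 nM each) in PBS pH 7.4, 0.01% Tween-20 meets compound (up to 110 uM) for 30 min at RT before bead addition.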
Six1-Eya2 inh: qHTS Assay for Inhibitors of the Six1/Eya2 Interaction; Homeobox protein SIX1 (Homo sapiens) + Protein phosphatase EYA2 (Homo sapiens), …; AlphaScreen GST-Six1/His-Eya2 binding, biochemical; stronger effect = lower value; activity change, % (test concentration not listed); actives 0.56% (n = 360,000); AID 651725, 2012; in the data active = activity change below about -65%; inconclusive = mostly about -30% to -63%; also: % is scaled to controls: 0 for no effect and ±100 for the full control effect
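Six1/Eya2 binding was read as AlphaScreen signal after compounds were pinned into GST-Six1 plus His-tagged Eya2 (5X stock 250/500 nM) in pH 8.0 Tris/NaCl/TCEP buffer, beads added, then incubated 1 h, 37 C, dark.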
JMJD2A Tudor inh: qHTS Assay for Inhibitors of JMJD2A-Tudor Domain; Lysine-specific demethylase 4A (Homo sapiens), O75164; AlphaScreen JMJD2A-Tudor / H3K4me3 peptide binding; Potency, µM (series often up to 114 µM), for inactives: at the highest dose activity change, negative = inhibition, usual class: inhibitors; actives 4.4% (n = 390,000); AID 504339, 2011; also: potency is read from the fitted curve at half-maximal effect; % is scaled to controls: 0 for no effect and ±100 for the full control effect; nearly all actives have a fitted effect of over 50% in size
Target sequence (O75164 whole entry, looked up, the tested form may be a part): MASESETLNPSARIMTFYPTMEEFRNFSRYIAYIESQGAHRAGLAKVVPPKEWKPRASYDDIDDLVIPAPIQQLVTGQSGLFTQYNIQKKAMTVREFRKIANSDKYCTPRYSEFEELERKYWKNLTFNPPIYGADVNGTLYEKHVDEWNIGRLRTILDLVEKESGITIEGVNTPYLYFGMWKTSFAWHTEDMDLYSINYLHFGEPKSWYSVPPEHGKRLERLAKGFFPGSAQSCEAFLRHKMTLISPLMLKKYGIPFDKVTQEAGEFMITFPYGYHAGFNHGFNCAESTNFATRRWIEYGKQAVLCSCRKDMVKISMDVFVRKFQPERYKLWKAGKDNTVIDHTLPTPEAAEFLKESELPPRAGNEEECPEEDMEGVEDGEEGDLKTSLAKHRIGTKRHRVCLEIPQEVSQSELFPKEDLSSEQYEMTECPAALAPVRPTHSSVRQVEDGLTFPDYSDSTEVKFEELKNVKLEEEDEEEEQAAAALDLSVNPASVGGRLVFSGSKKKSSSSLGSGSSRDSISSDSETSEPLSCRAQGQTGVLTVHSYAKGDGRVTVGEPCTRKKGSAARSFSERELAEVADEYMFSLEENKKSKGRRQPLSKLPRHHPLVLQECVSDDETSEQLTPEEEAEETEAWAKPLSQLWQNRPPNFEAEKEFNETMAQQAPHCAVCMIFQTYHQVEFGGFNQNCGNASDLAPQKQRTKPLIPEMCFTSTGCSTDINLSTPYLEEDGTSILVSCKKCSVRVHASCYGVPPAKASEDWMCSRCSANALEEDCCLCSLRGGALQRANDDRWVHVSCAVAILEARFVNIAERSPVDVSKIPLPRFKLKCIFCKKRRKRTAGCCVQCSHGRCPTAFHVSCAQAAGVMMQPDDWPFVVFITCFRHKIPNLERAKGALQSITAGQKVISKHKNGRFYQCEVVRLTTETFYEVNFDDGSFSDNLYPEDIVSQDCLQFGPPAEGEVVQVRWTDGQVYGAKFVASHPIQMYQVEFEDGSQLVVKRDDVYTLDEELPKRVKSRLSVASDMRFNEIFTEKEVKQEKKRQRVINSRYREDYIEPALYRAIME
CtBP-E1A blk: qHTS Assay for Inhibitors of the CtBP/E1A Interaction | CtBP / adenovirus E1A interaction (AlphaScreen) | AID 651724, 2012 | activity change, % (test concentration not listed) | AlphaScreen GST-E1A/His-CtBP binding, 1536-well; stronger effect = lower value | actives 0.49% (n = 340,000); in the data active = activity change below about -65%; inconclusive = mostly about -30% to -63%; also: % is scaled to controls: 0 for no effect and ±100 for the full control effect
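Steps: dispense buffer (Tris pH 8.0, NaCl 300 mM, TCEP 1 mM, BSA, Tween 20); add 5X protein mix (GST-E1A, His-CtBP, 125 nM each); pin 23 nL compound; 2 h at 37 °C, dark; add 5X beads (50 ug/mL); 1 h; read.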
Numbers without * were called inactive; [ ] = dose if it differs, or a comment. Sampled rows, rich in hits. Any-hit rate of the full collection: about 10%. Unless noted, calls follow the shape of the dose curve; as a rule, active = well fitted inhibition curve with a large enough effect; inconclusive = small, poorly fitted or top-dose-only effect; inactive = no such curve, though single readings can be large or run the other way.

Results for COc1cc2c(cc1NC(=O)c1cccc([N+](=O)[O-])c1)oc1ccccc12 ?
HP1b chromo inh: -13.5%; G9a block: 50.1µM*; BAZ2B inh: 4.3%; Six1-Eya2 inh: 6.6; JMJD2A Tudor inh: -16.6%; CtBP-E1A blk: 4.0

What do the screens show for `Cc1nn(C(C)C(=O)NC2C(=O)N3C(C(=O)O)=C(CSc4nnnn4C)CSC23)cc1Cl` (stereo unspecified)?
HP1b chromo inh: 41.0%; G9a block: inconclusive; BAZ2B inh: inconclusive; Six1-Eya2 inh: -5.3; JMJD2A Tudor inh: -21.0%

How did O=c1cc(-c2ccc(O)cc2)oc2c(O)c(O)c(O)c(O)c12 do in these assays?
HP1b chromo inh: inconclusive; G9a block: 20µM*; BAZ2B inh: 44.7µM*; Six1-Eya2 inh: -26.7; JMJD2A Tudor inh: 39.8µM*; CtBP-E1A blk: -23.7

How did COC(=O)c1ccccc1NC(=O)c1cc(-c2ccc(Cl)cc2)on1 do in these assays?
HP1b chromo inh: 16.6%; G9a block: 3.1%[59 µM]; BAZ2B inh: -1.7%; JMJD2A Tudor inh: -9.9%

How did O=C(c1ccc(-c2cccc(C(F)(F)F)c2)o1)N1CCOCC1 do in these assays?
HP1b chromo inh: 36.3%; G9a block: inconclusive; BAZ2B inh: 0.5%; Six1-Eya2 inh: -3.6; JMJD2A Tudor inh: 0.0%; CtBP-E1A blk: -1.2

Results for O=C(O)c1cc2c(cc1NC(=O)c1c(F)cccc1F)OCCCO2 ?
HP1b chromo inh: 10.3%; G9a block: inconclusive; BAZ2B inh: -12.6%; Six1-Eya2 inh: -12.7; JMJD2A Tudor inh: -13.4%; CtBP-E1A blk: -5.9

What do the screens show for `CCOc1cc(C(=S)N2CCOCC2)ccc1OC`?
HP1b chromo inh: -17.5%; G9a block: 10µM*; BAZ2B inh: 0.8%; Six1-Eya2 inh: -1.3; JMJD2A Tudor inh: -16.9%; CtBP-E1A blk: 2.6

What do the screens show for `COc1ccc(CNC(=O)CN2CCC(NC(=O)c3cccc(OC)c3)CC2)cc1`?
HP1b chromo inh: -32.8%[57 µM]; Six1-Eya2 inh: -13.3; JMJD2A Tudor inh: 1µM*; CtBP-E1A blk: -3.7

How did COCC(=O)Oc1c(Sc2ccc(C)cc2)c(C)nn1C(C)(C)C do in these assays?
HP1b chromo inh: 77.5%; G9a block: inconclusive; BAZ2B inh: 42.5%; JMJD2A Tudor inh: 38.9%

Results for COC(=O)c1c(NC(=O)C2CC2)sc2c1CCN(C(C)=O)C2 ?
HP1b chromo inh: 39.3%; G9a block: 44.7µM*; BAZ2B inh: -0.2%; Six1-Eya2 inh: -6.9; JMJD2A Tudor inh: -10.6%; CtBP-E1A blk: 0.0

Results for CCN(CC)C(=O)c1sc(NC(=O)c2cc(-c3ccc(C)s3)nc3ccccc23)c(C(=O)OC)c1C ?
HP1b chromo inh: -11.1%; G9a block: 39.8µM*; BAZ2B inh: 1.1%; Six1-Eya2 inh: 6.4; JMJD2A Tudor inh: 3.5%; CtBP-E1A blk: 9.5

Results for COc1ccc(-c2cc(C(=O)Nc3cc(Br)ccc3O)no2)cc1 ?
HP1b chromo inh: 24.8%; G9a block: -1.0%; BAZ2B inh: -3.8%; Six1-Eya2 inh: -0.6; JMJD2A Tudor inh: -22.4%; CtBP-E1A blk: 3.9

How did Cc1nc2c(-c3ccccc3)c(C)[nH]n2c(=O)c1Cc1ccccc1 do in these assays?
HP1b chromo inh: 31.2%; G9a block: 48.7%; BAZ2B inh: -1.5%; Six1-Eya2 inh: inconclusive; JMJD2A Tudor inh: -6.8%[11.4 µM]

Results for Cc1nnc(NC2=NCCC2)o1 ?
HP1b chromo inh: 40.7%; G9a block: 9.2%[12.7 µM]; BAZ2B inh: 79.4µM*; Six1-Eya2 inh: -2.7; JMJD2A Tudor inh: 1.0%; CtBP-E1A blk: -2.4

Results for O=C(NCc1ccncc1)c1cccc(S(=O)(=O)Nc2ccc(F)cc2)c1 ?
HP1b chromo inh: 29.0%; G9a block: inconclusive; BAZ2B inh: 3.5%; Six1-Eya2 inh: 5.8; JMJD2A Tudor inh: -11.6%; CtBP-E1A blk: 0.4

How did CC(C)(C)c1ccc(C(=O)NNC(=O)c2ccc(Cl)cc2)cc1 do in these assays?
HP1b chromo inh: 40.0%; G9a block: -5.1%[59 µM]; BAZ2B inh: 1.1%; Six1-Eya2 inh: -1.3; JMJD2A Tudor inh: 0.7%; CtBP-E1A blk: 4.7
